KKLEB cytotox = counter-screen for CF NF-kB inhibitors: cytotoxicity; activity change (cytotoxicity), % at 5 µM; KKLEB CF airway cells viability, ATPlite luminescence, overnight; hits give low values; cells stimulated with P. aeruginosa culture filtrate; AID 602141; 360,000 compounds, 0.36% hits;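 active = corrected activity change at or below -50% at 5 µM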
Peg3 promoter = inhibitors of Peg3 promoter | HeLa PEG-Prom luciferase reporter, luminescence, overnight | inhibition, % at 20 µM | 360,000 compounds, 1.7% hits | AID 588405;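 active = inhibition of at least 50% at 20 µM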
MITF TRPM1 inh = MITF TRPM1 promoter inhibition in SK-MEL-5 cells | SK-MEL-5 TRPM1 promoter luciferase, 24 h | inhibition, % at 12.5 µM | 330,000 compounds, 0.83% hits;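 active = mean inhibition across replicates of 60% or more, whatever share of single replicates reaches that level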
HIF-2a inh = HIF-2a inhibition; 786-0 RCC cells HIF-2a reporter, luciferase luminescence, overnight; inhibition, % at 18.8 µM; 360,000 compounds, 0.72% hits; AID 624352;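 active = inhibition of the luminescence signal of 40% or more relative to plate controls, in a single-dose primary screen at 18.75 µM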
CF NFkB inh = inhibitors of cystic fibrosis induced NF-kB; KKLEB NF-kB-GFP reporter, PAF-induced, GFP fluorescence overnight; inhibition, % at 5 µM; 360,000 compounds, 0.86% hits; AID 588850;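 active = at least 50% inhibition at 5 µM, scaled per plate between neutral and stimulator controls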;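 note: PAF is a Pseudomonas aeruginosa culture filtrate used as stimulus; plate controls were PAF-stimulated DMSO wells for no effect and unstimulated DMSO wells for full effect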
CHOP inh = CHOP inhibition in unfolded protein response; CHO-K1 CHOP-promoter luciferase, tunicamycin-induced, 15-18 h; inhibition, % at 10 µM; 220,000 compounds, 3.8% hits;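 active = compounds that reduced the stress-induced luciferase reporter signal by more than about 70% of percent inhibition, limit read from the data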;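 note: 0% = tunicamycin plus vehicle and 100% = wells without tunicamycin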
Active calls of the source: *; . = no result shown. Hits are enriched below; roughly 4.3% of the tested compounds scored in any of these assays.

SMILES	KKLEB cytotox	Peg3 promoter	MITF TRPM1 inh	HIF-2a inh	CF NFkB inh	CHOP inh
Clc1ccc(-c2nc(-c3ccncc3)no2)c(Cl)c1	-3.3	-197.8	-75.7	-265.2	-16.3	.
COc1ccccc1NC(=O)Nc1nnc(-c2ccco2)s1	.	.	.	.	.	3.7
CCN(CC)CCNC(=O)Cn1nc(-c2ccc(C)cc2)ccc1=O	12.9	7.4	10.4	9.2	-10.1	86.3*
COCCNC(=S)N(C)[C@H]1C[C@H]2c3cc(-c4ccccc4)ccc3CCN2C(=O)[C@H]1[C@H](C)O	1.7	-1.7	.	1.0	-3.3	.
O=C1C(O)=CC(=C(c2ccccc2)c2ccccc2)c2ccccc21	-9.2	1.1	61.3*	25.3	31.6	.
Cc1ccc(NC(=O)c2cnc(N3CCN(c4ccccn4)CC3)c3ccccc23)c(Br)c1	-17.4	89.9*	37.6	19.0	-12.6	69.1
COc1cc(C(=O)Oc2c(CN3CCOCC3)cc(Cl)c3cccnc23)cc(OC)c1OC	-16.1	33.0	68.9*	15.3	27.4	28.5
N/C(=N\OC(=O)Nc1ccccc1)c1ncc([N+](=O)[O-])s1	-9.5	24.1	68.5*	-19.1	-9.4	-50.5
Nc1nc2ccccc2n1/N=C/c1cccnc1	1.8	-19.9	-2.0	-16.3	0.4	8.0
C=C(C)Cn1c(SCC)nc2ccccc2c1=O	-8.3	21.4	2.0	7.2	3.6	56.6
Cn1cccc1Cc1nnc(SCC(=O)Nc2cccc(Cl)c2)n1-c1ccc(F)cc1	1.7	-0.1	5.3	-9.0	-22.9	75.0*
CC1CCN(Cc2c(C(=O)N/N=C/c3cc(Cl)ccc3O)nnn2-c2nonc2N)CC1	-11.4	75.9*	35.4	7.6	32.9	.
Cc1ccc(S(=O)(=O)NC(Cc2ccccc2)C(=O)NN)cc1 (configuration not stated)	18.8	3.8	3.8	13.1	20.2	.
CSc1nc(N)nc(SCC(=O)Nc2ccc(Cl)cc2)c1C#N	-17.0	-96.5	-14.4	-145.3	-0.5	9.8
Cc1cccc(C)c1NC(=O)C1C(c2ccc3c(c2)OCO3)=Nc2ccccc2N1C(=O)c1ccccn1 (configuration not stated)	.	.	.	-126.1	.	.
Cc1nc(C(F)(F)F)ccc1C(=O)N1CCC1(C)C(=O)NCc1ccc(Cl)cc1 (configuration not stated)	-11.9	11.8	.	0.5	20.3	.
Cc1ccc(NC(=O)Cn2nc(-c3ccccc3)nc2-c2ccccc2)c(C)c1	-2.9	6.8	6.2	21.3	3.9	43.3
C[C@H](CO)N1C[C@H](C)[C@@H](CN(C)Cc2ccc(-c3ccccc3)cc2)Oc2c(NC(=O)Nc3ccc4c(c3)OCO4)cccc2C1=O	-2.0	94.0*	1.0	-46.5	6.4	.
Cc1cccc(C(=O)n2c(=S)nc3cc(C)ccn32)c1	-30.8	-56.0	6.6	-58.1	-33.1	29.9
O=C(Nc1ccc2[nH]c(=O)[nH]c2c1)c1ccc([N+](=O)[O-])o1	8.1	9.3	48.6	15.8	-2.3	.
CCOC(=O)N/N=C\c1ccc([N+](=O)[O-])o1	-4.2	3.1	20.4	6.7	11.2	-10.5
Cc1ccc2c(C)nc(Nc3nc(CSc4nnnn4-c4ccccc4)cc(=O)[nH]3)nc2c1	5.6	52.6*	29.3	18.0	10.3	67.6
COc1ccc(C(O)C(CN2CCOCC2)c2ccccc2)cc1F (configuration not stated)	9.0	12.4	6.5	4.8	-0.4	4.6
O=C1C=C(c2ccc(OC(F)(F)F)cc2)C[C@@H](c2ccc(Cl)cc2)C1	-23.0	-4.5	.	-13.8	11.6	.
C=CCONC(=O)c1cc(OCC(F)(F)F)ccc1OCC(F)(F)F	6.8	4.4	-7.4	0.2	4.2	71.2*
SMILES	KKLEB cytotox	Peg3 promoter	MITF TRPM1 inh	HIF-2a inh	CF NFkB inh	CHOP inh
CCc1cc(C(=O)O)c(NC(=O)C(c2ccccc2)c2ccccc2)s1	-66.1*	14.6	4.6	15.0	-1.5	22.4
N#CN1CCC(NS(=O)(=O)c2ccc(C(F)(F)F)cc2)CC1	-23.5	-9.5	3.4	-2.4	-0.9	.
Cc1ccc(C(=O)NC(=C(Cl)Cl)S(=O)(=O)c2ccc(Cl)cc2)cc1	-12.2	58.0*	-6.2	39.6	7.5	78.0*
Cc1nc(C(F)(F)F)nc(Nc2ccc(Br)cc2)c1C#N	-17.0	-7.3	14.7	3.7	12.0	82.4*
COc1ccc(NC(=O)N(C)[C@H]2C[C@H]3c4[nH]c5ccc(-c6ccc(OC)cc6)cc5c4CCN3C[C@H]2[C@H](C)O)cc1	0.7	97.6*	.	-62.4	22.1	.
COc1ccc(CCNC(=O)c2cc3c(=O)n4ccccc4nc3n(Cc3ccco3)c2=N)cc1OC	6.1	73.3*	-0.1	-41.0	-4.7	.

Screening results (PubChem)
